# E coli growth-1: bacterial growth inhibition, counter-screen for AddAB inhibitors | E. coli V3065 growth, OD600 absorbance, 18 h | inhibition, % at 11.9 µM | 330,000 tested, 0.27% active | AID 449728;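 active = inhibition above the campaign's mean inhibition across all tested compounds plus 3 SD, cut at about 9.9% in these data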;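 also: uninfected addAB+ strain grown without phage in ampicillin broth; 0% = DMSO wells and 100% = ciprofloxacin 0.95 µg/ml wells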
# Tat export inh: E. coli Tat transport inhibition | E. coli MC4100 TorA-mCherry Tat export, fluorescence | inhibition, % at 10 µM | 340,000 tested, 0.036% active;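 active = mean replicate inhibition at least 50% and at least half of replicates individually reaching 50%; inconclusive = only one of the two criteria met; inactive = neither criterion met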;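 also: exported cargo escapes ClpAP degradation while cytoplasmic cargo is degraded and loses fluorescence; 0% = median of neutral control wells and 100% = median of NaSCN control wells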
# phage Ecoli inh: E. coli growth loss with phage present; growth absorbance; inhibition, % at 11.9 µM; 360,000 tested, 0.26% active; in the data active = inhibition above about 11%
# E coli growth-2: E. coli growth inhibition. Escherichia coli growth, OD600, 23 h; hits give low values. OD600 absorbance (no concentration beside the values). 330,000 tested, 0.21% active;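 active = OD600 absorbance below the run mean of sample wells minus 3.6 SD, in any replicate, cut at about 0.56 in these data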
# AddAB inh: less growth of phage-infected E. coli with AddAB; AID 435030; E. coli expressing H. pylori AddAB, absorbance growth; inhibition, % at 11.9 µM; 330,000 tested, 0.29% active; in the data active = inhibition above about 12%;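 also: 0% = vehicle wells of infected cells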
# AddAB confirm: growth loss of T4-infected E. coli expressing H. pylori AddAB, confirmed; shares compounds with AddAB inh; E. coli V3065 expressing H. pylori AddAB, T4 phage, OD; T4 phage with gene 2 nonsense mutations; inhibition, % at 11.9 µM; 880 tested, 64% active; AID 488942;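 active = mean inhibition above a set limit taken from the earlier primary screen, cut at about 13% in these data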;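 also: higher means less bacterial growth since AddAB block lets phage replicate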
# RecBCD counter: counter-screen: growth loss of RecBCD+ E. coli with mutant T4 phage; inhibition, % at 11.9 µM; 880 tested, 73% active; E. coli V66 + mutant T4 phage, OD growth; shares compounds with AddAB inh;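 active = mean inhibition above the mean of solvent-only control wells plus 3 SD, cut at about 4% in these data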;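 also: optical density read after an 18 h incubation at 37 °C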
# bact viab count: counter-screen: bacterial growth inhibition; shares compounds with AddAB inh; bacterial viability, absorbance (AddAB counterscreen); inhibition, % at 11.9 µM; 880 tested, 35% active; AID 488956; in the data active = inhibition above about 25%
# * hit, by the source's call; u = inconclusive; x = no result shown. Sampled rows, rich in hits. Any-hit rate of the full collection: about 0.5%.
SMILES,E coli growth-1,Tat export inh,phage Ecoli inh,E coli growth-2,AddAB inh,AddAB confirm,RecBCD counter,bact viab count
CC(C)(C)/C(O)=C(/C#N)c1nc2ccccc2[nH]1,0.0,7.1,-3.3,x,-2.0,x,x,x
CCN(CC)CCCNC(=O)c1cn(CC)c2cc(N3CCN(C(=O)c4ccco4)CC3)c(F)cc2c1=O,97.9*,19.9,1.1,0.0645*,97.4*,100.2*,88.0*,101.2*
c1ccc(-n2ncc3c(N4CCC5(CC4)OCCO5)ncnc32)cc1,2.2,-9.9,1.1,0.776,0.9,x,x,x
C(=NN1CCN(Cc2cccc3ccccc23)CC1)c1ccco1,x,x,x,0.679,x,x,x,x
CC(=NNC(=S)N1CCCCC1)c1ccccn1,x,x,4.1,x,x,x,x,x
O=c1c2ccccc2[nH]c2ccc(F)cc12,10.1*,-2.8,10.4,0.612,14.5*,7.1,8.8*,3.2
Cc1cc2cc(CNS(=O)(=O)N(C)C)ccc2[nH]1,26.1*,2.4,2.4,0.785,34.4*,-1.1,-0.9,-2.9
CCCc1cc(C(=O)Nc2cc(C)on2)no1,95.6*,2.8,2.4,0.63,99.7*,0.8,3.0,2.7
CCOC(=O)CC1C(C(=O)OCC)ON2OC(C(=O)OC)C(C(=O)OCC)C12 (stereo not drawn),21.0*,-4.4,0.9,0.665,46.4*,-3.0,0.6,-1.6
Cc1cccc(NC(=O)c2ccccc2O)c1C,2.2,1.5,5.9,0.623,3.7,x,x,x
C=CCn1c(O)c(N=Nc2ccccc2)c2ccccc21,-3.8,-0.8,3.6,x,-1.5,x,x,x
CCc1ccc(C=NNC(=O)Cc2cccn2C)cc1,x,x,x,0.626,x,x,x,x
O=C(Nc1ccccc1Cl)c1ccc([N+](=O)[O-])o1,23.9*,-17.2,8.6,0.571,31.3*,92.2*,10.4*,28.9*
CCCNC(=O)c1ccc2c(=O)c(O)c(-c3ccc(F)cc3)[nH]c2c1,15.4*,-6.1,x,0.666,17.8*,10.9,13.3*,13.9
CCOC(=O)CN=C1CC(C)(C)CC2=C1Sc1ncnc(N(C)C)c1N2,43.3*,-3.9,x,0.711,19.8*,0.8,0.5,-0.8
Oc1cccc(C=NN2CCN(C3c4ccccc4-c4ccccc43)CC2)c1,x,x,x,0.693,x,x,x,x
COc1cccc(C=NNC(=O)CN2CC(c3ccccc3)CC2=O)c1OC (stereo not drawn),x,x,x,0.719,x,x,x,x
COC(=O)c1cc(S(=O)(=O)NCc2ccc(F)cc2)cn1C,5.4,-0.8,2.4,0.741,15.3*,-1.1,0.5,-2.3
Oc1c(Br)cc(Br)cc1CNc1cccc2cccnc12,-3.7,-3.0,0.3,0.637,-2.1,x,x,x
CCOC(=O)N1CCN(c2c(NCCCN3CCCCCC3)c(=O)c2=O)CC1,5.0,-2.5,2.8,0.749,12.2*,-0.1,0.6,-2.3
CCCCCNC(=O)c1cn(CC)c2cc(N3CCN(C)CC3)c(F)cc2c1=O,90.0*,3.9,6.7,0.047*,92.3*,100.5*,12.2*,95.9*
CCCCOc1ccc(C=c2sc3ncnn3c2=O)cc1,x,x,x,0.728,x,x,x,x
O=C(N/N=C\c1ccc(F)cc1)c1ccc(F)cc1,-2.6,0.6,4.9,x,-0.7,x,x,x
COc1ccc(C=NNC(=O)c2cc(C)n(-c3ccccc3)c2C)cc1OC,x,x,x,0.67,x,x,x,x
C=CCn1c(O)c(N=Nc2ccccc2O)c2ccccc21,11.2*,2.1,7.2,0.619,17.9*,81.4*,4.6*,19.1
SMILES,E coli growth-1,Tat export inh,phage Ecoli inh,E coli growth-2,AddAB inh,AddAB confirm,RecBCD counter,bact viab count
O=[N+]([O-])c1cc(S(=O)(=O)N2CCCC2)ccc1NN=Cc1cccs1,x,x,x,0.69,x,x,x,x
Cc1ccccc1-c1nc(CN2CCC(C(=O)O)CC2)c(C)o1,5.6,u,1.4,0.705,20.4*,3.5,0.9,-2.5
CCN(CC)c1ccc(C=NNC(=O)c2ccc(Br)o2)cc1,x,x,x,0.683,x,x,x,x
Cc1nc2ccc(N)cc2c(=O)n1Cc1ccc(Cl)cc1,-0.7,14.8,4.1,0.694,1.9,x,x,x
O=c1[nH]c(=S)ccn1C1OC(CO)C(O)C1O (stereo not drawn),4.8,-3.9,5.2,0.764,12.4*,1.5,3.1,0.8
CC(NC(=O)NC1CCCCC1)C(c1cccs1)N1CCN(C)CC1 (stereo not drawn),8.3,-13.2,1.3,0.73,84.7*,0.6,0.4,-3.9
Cc1ccc(-n2c(-c3ccc(Br)cc3)c[n+]3c2CCc2ccc4cccnc4c2-3)cc1,24.3*,-8.2,5.4,0.491*,30.9*,76.2*,5.5*,20.6
O=C(Nc1ccccc1O)c1ccccc1O,13.3*,2.1,9.2,0.478*,23.7*,4.5,8.2*,-0.6
O=C1C(Cc2ccccc2)NCC=CCC(c2ccc(Cl)cc2)N1Cc1ccc(Cl)cc1 (stereo not drawn),x,x,x,0.731,x,x,x,x
COc1ccc(NC(=O)COc2ccc(C)nc2[N+](=O)[O-])cc1S(N)(=O)=O,12.4*,-4.8,7.4,0.621,14.7*,46.0*,7.8*,28.8*
CCn1cc(C(=O)NCc2ccc3c(c2)OCO3)c(=O)c2cc(F)c(N3CCN(C(=O)c4ccco4)CC3)cc21,90.9*,30.2,9.5,0.052*,97.1*,99.0*,10.3*,97.8*
NS(=O)(=O)c1ccc(-c2ccc(/C=C3\C(=O)Nc4ccccc43)o2)cc1,-1.2,x,x,x,3.5,x,x,x
CNC(=O)Nc1cccc(C(F)(F)F)c1,5.1,0.0,10.1,0.698,7.9,x,x,x
O=C(Nc1ccc2oc(-c3ccccc3)nc2c1)c1cc(-n2cnnc2)ccc1Cl,65.1*,0.9,1.2,0.694,95.0*,3.6,-1.2,-2.2
CC(=NNC(=S)NCc1ccccc1)c1ccco1,x,x,x,0.692,x,x,x,x
COC(=O)Cn1cc(C(=O)c2ccco2)c2ccccc21,-0.9,-3.2,1.2,0.714,0.4,x,x,x
COc1ccc(NS(=O)(=O)c2ccc(N)cc2)nn1,5.0,x,x,x,8.9,x,x,x
COc1cc(OC)c(C=Nn2c(C)nnc2C)c(OC)c1,x,x,x,0.699,x,x,x,x
COc1c(N2CCN[C@H](C)C2)c(F)cc2c(=O)c(C(=O)O)cn(C3CC3)c12,102.8*,x,x,x,101.8*,100.2*,99.7*,100.8*
O=C(O)Cn1cc(F)c(=O)[nH]c1=O,0.0,x,x,0.762,0.7,x,x,x
NN=C(c1ccccc1)C12CN3CN(CN(C3)C1)C2,x,x,x,0.716,x,x,x,x
CCCCOCC(O)CCc1n[nH]c(=S)n1-c1ccccc1 (stereo not drawn),26.7*,0.1,2.7,0.639,83.9*,1.5,1.0,-0.8
CC(=O)N1N=C(c2cccc(NS(C)(=O)=O)c2)CC1c1cccs1 (stereo not drawn),-1.8,-6.1,3.5,0.676,-0.4,x,x,x

# Screens from PubChem.
